Source: PubChem (several laboratories)
Rows were chosen to be rich in hits. Some 0.51% of all compounds tested hit in one or more screens of this group.
AddAB inh = less growth of phage-infected E. coli with AddAB; E. coli expressing H. pylori AddAB, absorbance growth; inhibition, % at 11.9 µM; hit rate 0.29% among 330,000; AID 435030; in the data active = inhibition above about 12%;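 also: 0% = vehicle wells of infected cells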
E coli growth-1 = bacterial growth inhibition, counter-screen for AddAB inhibitors; inhibition, % at 11.9 µM; E. coli V3065 growth, OD600 absorbance, 18 h; hit rate 0.27% among 330,000; AID 449728;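 active = inhibition above the campaign's mean inhibition across all tested compounds plus 3 SD, cut at about 9.9% in these data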;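 also: uninfected addAB+ strain grown without phage in ampicillin broth; 0% = DMSO wells and 100% = ciprofloxacin 0.95 µg/ml wells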
Tat transport = blocks Tat-dependent protein export in E. coli | E. coli MC4100 TorA-mCherry Tat export, fluorescence | inhibition, % at 10 µM | hit rate 0.036% among 340,000 | AID 488895;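 active = mean replicate inhibition at least 50% and at least half of replicates individually reaching 50%; inconclusive = only one of the two criteria met; inactive = neither criterion met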;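 also: exported cargo escapes ClpAP degradation while cytoplasmic cargo is degraded and loses fluorescence; 0% = median of neutral control wells and 100% = median of NaSCN control wells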
phage Ecoli inh = E. coli growth loss with phage present. hit rate 0.26% among 360,000. growth absorbance. AID 651602. inhibition, % at 11.9 µM; in the data active = inhibition above about 11%
E coli growth-2 = blocks Escherichia coli growth; OD600, 23 h; active compounds read low; OD600 absorbance (no concentration beside the values); hit rate 0.21% among 330,000;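 active = OD600 absorbance below the run mean of sample wells minus 3.6 SD, in any replicate, cut at about 0.56 in these data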
RecBCD conf = confirmation: growth loss of phage-infected RecBCD+ E. coli (RecBCD inhibitor screen); shares compounds with phage Ecoli inh; hit rate 45% among 890; E. coli V66 + T4 2- phage, growth OD; AID 651982; inhibition, % at 11.9 µM;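 active = mean inhibition over triplicates exceeding the hit threshold derived in the original primary screen, cut at about 11% in these data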
Ecoli viability = inhibits E. coli viability, flagging RecBCD hits as nonselective; shares compounds with phage Ecoli inh; absorbance (OD) growth; inhibition, % at 11.9 µM; hit rate 29% among 890; in the data active = inhibition above about 20%;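 also: E. coli strain V66 grown with compound alone and no phage infection; 0% = bacteria with DMSO vehicle only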
AddAB counter = growth loss of phage-infected AddAB E. coli, RecBCD counter-screen; shares compounds with phage Ecoli inh; inhibition, % at 11.9 µM; hit rate 45% among 890; AID 651984; E. coli expressing H. pylori AddAB + T4 phage, OD growth; gene 2 mutant T4, recBCD-deleted host;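 active = mean inhibition above the solvent-only control wells' mean plus 3 SD, cut at about 22% in these data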;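 also: higher means less bacterial growth from phage killing when AddAB is blocked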
* = called active by the depositor; u = inconclusive; x = no result given.

SMILES	AddAB inh	E coli growth-1	Tat transport	phage Ecoli inh	E coli growth-2	RecBCD conf	Ecoli viability	AddAB counter
Cc1ccnc(NC(=O)c2ccccc2[N+](=O)[O-])c1	2	1	2	3	0.7	x	x	x
CCCn1c(SCC(=O)NC2CCCC2)nnc1-c1ccccn1	-1	0	-3	38*	0.67	-2	-1	3
Nc1c(Cl)ncnc1N/N=C/c1ccccn1	2	-2	x	30*	x	38*	49*	37*
Cc1cc(C(=O)NN=Cc2cccc([N+](=O)[O-])c2)c2ccccc2n1	x	x	x	x	0.64	x	x	x
Cc1ccc(NC(=O)CSc2ccc(-c3ccccn3)nn2)cc1	9	4	7	10	0.66	x	x	x
CCn1cc(C(=O)N[C@H](C)c2ccccc2)c(=O)c2cc(F)c(N3CCN(C)CC3)cc21	2	-1	12	-2	0.72	x	x	x
CCCOc1ccc(C(=O)NNC(=S)NC(=O)c2ccco2)cc1	4	1	-3	4	0.55	x	x	x
Fc1ccccc1CNC(=S)Nc1cccc(C(F)(F)F)c1	9	7	-3	11*	0.63	7	8	10
Cc1[nH]nc(C(F)(F)F)c1N=NN1CCOCC1	x	x	83*	100*	x	99*	103*	100*
Nc1nc(=O)n(C2CC(O)C(CO)O2)cc1Cl (centres undefined)	x	x	x	12*	x	4	4	38*
O=C(N/N=C/c1cc(Cl)ccc1O)C(=O)Nc1ccccc1OC(F)(F)C(F)F	12	12*	-12	16*	x	4	7	10
O=C(Nc1ccc(F)cc1)Nc1csc2ccccc12	7	3	x	13*	0.58	3	5	-2
CC(=O)c1cccc(NC(=O)CSc2ccc(-c3ccccn3)nn2)c1	11	6	2	11*	0.61	4	3	18
CO[C@H]1C=CO[C@@]2(C)Oc3c(C)c(O)c4c(O)c(c(C=NN5CCN(C)CC5)c(O)c4c3C2=O)NC(=O)C(C)=CC=C[C@H](C)[C@H](O)[C@@H](C)[C@@H](O)[C@@H](C)[C@H](OC(C)=O)[C@@H]1C	49*	42*	75*	76*	x	78*	90*	93*
CCn1cc(C(=O)NCCc2ccc(Cl)cc2)c(=O)c2ccc(C)nc21	x	x	-14	1	0.6	x	x	x
S=C(NCc1ccccc1)Nc1ccc(Cl)cc1	4	6	-7	5	0.6	x	x	x
CCCCC(=O)NC(c1ccc(Cl)cc1Cl)c1ccc2cccnc2c1O (centres undefined)	x	x	4	19*	x	13*	14	31*
O=[N+]([O-])c1cc2cccnc2c2ncccc12	8	7	x	5	0.59	x	x	x
CON=Cc1ccc(N2CCN(C(=O)c3cccc(C(F)(F)F)c3)CC2)c([N+](=O)[O-])c1	x	x	x	x	0.72	x	x	x
Cc1ccc(C(=O)Nc2nnc(-c3ccco3)o2)cc1C	10	-3	-3	-4	0.64	x	x	x
CN(C)C(=O)/C(=C/c1ccc(-c2cccc([N+](=O)[O-])c2)o1)NC(=O)c1ccccc1	-1	1	-2	19*	0.66	-2	-1	7
Oc1ccc(C=NN2CCN(C3c4ccccc4-c4ccccc43)CC2)cc1	x	x	x	x	0.67	x	x	x
CC(=NNC(=S)N1CCC1)c1ccccn1	x	x	0	41*	x	43*	52*	41*
CC(=O)NC(c1ccc(N(C)C)cc1)c1cc(Cl)c2cccnc2c1O (centres undefined)	x	x	x	19*	x	7	9	22*
CCC(=O)NC(c1ccc(C)cc1)c1cc([N+](=O)[O-])c2cccnc2c1O (centres undefined)	2	-1	0	2	0.71	x	x	x
Cc1ccc(C=NNC(=O)CSc2nnc(-c3ccc(Cl)cc3)n2-c2ccc(Cl)cc2)o1	x	x	x	x	0.69	x	x	x
CCC(=O)Nc1ccc(CCC(=O)N2CCCC2)cc1	2	0	3	24*	0.66	-2	-3	0
Cc1ccc(NC(=O)Nc2ccc(F)cc2)cc1Cl	7	5	19	12*	0.64	5	5	0
CC(C)N=c1scc(-c2cccs2)n1/N=C/c1ccc(O)c(O)c1O	10	7	-9	16*	x	-1	-1	2
O=C(C=Cc1ccco1)Nc1ccccc1N1CCCCC1	x	x	x	x	0.71	x	x	x
